Test results published in PubChem BioAssay AID743445 (Broad Institute, 2014).
The whole screen tested about 310,000 compounds, of which about 1,700 (0.55%) were called active. This is one part of a sample in which actives are shown more often than they occur. Unmarked numbers belong to inactive results. Rule as the data show it: active = inhibition above about 50%; inactive = the rest.

These molecules were tested against Histone-lysine N-methyltransferase NSD2 (Homo sapiens) (UniProt O96028) (assay: NSD2 histone methyltransferase inhibitors, primary screen, biochemical, AlphaScreen, single concentration, set 2 (AID 743445)). Conditions: NSD2 peptide methylation, 120 min, at 12.5 µM, hits give high values.
Histone-lysine N-methyltransferase NSD2 (Homo sapiens), sequence (O96028 whole entry, looked up): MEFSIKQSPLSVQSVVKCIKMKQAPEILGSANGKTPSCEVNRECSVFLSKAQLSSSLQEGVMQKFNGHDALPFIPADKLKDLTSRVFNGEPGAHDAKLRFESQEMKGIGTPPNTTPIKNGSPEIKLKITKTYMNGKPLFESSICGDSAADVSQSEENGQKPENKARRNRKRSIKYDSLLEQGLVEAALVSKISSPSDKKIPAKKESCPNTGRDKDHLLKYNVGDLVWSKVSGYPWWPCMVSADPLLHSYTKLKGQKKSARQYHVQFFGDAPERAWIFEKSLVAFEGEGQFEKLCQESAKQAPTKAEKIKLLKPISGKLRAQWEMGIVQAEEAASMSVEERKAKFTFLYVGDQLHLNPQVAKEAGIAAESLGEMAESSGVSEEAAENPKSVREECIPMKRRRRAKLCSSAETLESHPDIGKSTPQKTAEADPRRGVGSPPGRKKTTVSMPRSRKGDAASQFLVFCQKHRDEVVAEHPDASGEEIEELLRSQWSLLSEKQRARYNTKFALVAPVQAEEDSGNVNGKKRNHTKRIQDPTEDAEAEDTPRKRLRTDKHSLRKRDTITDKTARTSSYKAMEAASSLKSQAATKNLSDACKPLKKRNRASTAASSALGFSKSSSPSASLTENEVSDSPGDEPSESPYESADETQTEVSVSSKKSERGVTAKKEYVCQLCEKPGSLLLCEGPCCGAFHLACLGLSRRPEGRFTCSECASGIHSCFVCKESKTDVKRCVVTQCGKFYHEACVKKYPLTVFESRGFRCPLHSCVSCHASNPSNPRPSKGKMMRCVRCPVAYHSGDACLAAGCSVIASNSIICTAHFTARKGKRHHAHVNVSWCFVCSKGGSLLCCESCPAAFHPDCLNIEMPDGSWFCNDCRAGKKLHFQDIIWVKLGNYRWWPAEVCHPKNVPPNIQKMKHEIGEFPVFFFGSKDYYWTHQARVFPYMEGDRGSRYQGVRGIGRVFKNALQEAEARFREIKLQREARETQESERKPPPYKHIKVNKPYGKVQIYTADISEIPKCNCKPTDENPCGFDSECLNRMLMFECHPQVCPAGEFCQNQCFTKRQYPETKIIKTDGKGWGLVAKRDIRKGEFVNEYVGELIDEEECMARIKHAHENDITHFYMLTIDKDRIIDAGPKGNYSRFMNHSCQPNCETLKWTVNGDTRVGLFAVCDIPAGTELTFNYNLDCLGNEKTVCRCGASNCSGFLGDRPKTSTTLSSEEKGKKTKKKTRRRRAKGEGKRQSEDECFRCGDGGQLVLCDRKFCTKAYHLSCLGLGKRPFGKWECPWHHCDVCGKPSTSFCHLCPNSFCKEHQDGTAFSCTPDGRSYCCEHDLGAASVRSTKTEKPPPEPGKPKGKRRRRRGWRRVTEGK
CCOc1cc(NC(=S)NCCCOC)c(OCC)cc1NC(=O)c1ccco1 showed an inhibition of 1.89%.
COc1ccc(CSc2nnc(-c3cccc(C)c3)n2C)cc1 showed an inhibition of 0.584%.
For Cc1ccc(Nc2ncnc3c2cnn3C)c(C)c1, the inhibition was -0.415%.
O=C(C1CCN(S(=O)(=O)c2ccccc2)CC1)N1CCN(C2CCCCC2)CC1 was tested, and the inhibition was 0.491%.
COCCNC(=O)Nc1ccc2nc(-c3ccco3)c(-c3ccco3)nc2c1 was tested, and the inhibition was 104% (active).
CCCCCCCCC(=O)NCCOc1ccccc1 was tested, and the inhibition was 1.73%.
Cc1[nH][nH]c(=O)c1C(c1ccc2c(c1)OCO2)c1c(C)[nH][nH]c1=O was tested, and the inhibition was 84.4% (active).
Work on O=C(NC1CCCCCC1)C1CCN(C(=O)c2ccc(Cl)cc2)CC1 yielded an inhibition of -0.793%.
In the case of CCOc1ccc(C(CC(=O)O)NC(=O)C23CC4CC(CC(C4)C2)C3)cc1OC (stereo not given), the inhibition is reported as 73.2% (active).
In the case of COCC(C)n1c(SCC(=O)NC2CCCCC2C)nc2ccccc2c1=O (stereo not given), the inhibition is reported as 52.7% (active).
In the case of Cc1cccc(N2C(=O)c3cccnc3C2=O)c1, the inhibition is reported as -1.99%.
COc1cc(C(=O)OCc2ccc([N+](=O)[O-])cc2)cc(OC)c1OC gave an inhibition of -0.924%.
CCn1c2ccccc2c2cc(NC(=O)CSc3nnc(-c4ccccc4)n3-c3ccc(C)cc3)ccc21 showed an inhibition of 0.529%.
With Cc1ccccc1NC(=O)CCOc1ccccc1 the inhibition was -2.79%.
With Cc1[nH]n(-c2ccccc2)c(=O)c1N=Nc1ccccc1C(=O)N1CCCCC1 the inhibition was 56.8% (active).
With CC(C)(C)CC(=O)Nc1nnc(SCC(=O)NCc2cccs2)s1 the inhibition was 63.2% (active).
CC(=O)NC(c1ccccc1)c1nc(-c2cccc(C(C)C)c2)cs1 (stereo not given) was tested, and the inhibition was 3.74%.
In the case of Cc1nc2ccc(C(=O)N3CCN(C(=O)C(C)(C)C)CC3)cc2n1C1CCCC1, the inhibition is reported as -2.3%.
With COc1ccc(NC(=O)Cn2nnc(C(=O)NCCc3ccc(OC)c(OC)c3)c2N)cc1 the inhibition was 159% (active).
Work on O=C(NCc1cccs1)C1CCN(S(=O)(=O)c2ccccc2[N+](=O)[O-])CC1 yielded an inhibition of -1.94%.
S=C(NCc1ccc2c(c1)OCO2)NCc1ccco1 was tested, and the inhibition was 4.85%.
Molecule CCOC(=O)c1ccccc1OC(=O)Oc1ccccc1C(=O)OCC has an inhibition of -0.93%.
With Cc1ccc(C(=O)N(Cc2ccccn2)CC2CCCO2)cc1 (stereo not given) the inhibition was -6.08%.
Work on Cc1cc(NS(=O)(=O)c2ccc(NC(=O)CSc3nnc(SCc4ccc(F)cc4)s3)cc2)nc(C)n1 yielded an inhibition of 1.71%.
With CCOc1ccc(C(CC(=O)O)NC(=O)Cc2ccccc2)cc1OC (stereo not given) the inhibition was 0.638%.
For CC(=O)c1ccc(Nc2nc(C(N)c3ccccc3)cs2)cc1 (stereo not given), the inhibition was -2.82%.
CCN(CC)S(=O)(=O)c1ccc(N2CCN(C)CC2)c(NC(=O)Nc2ccccc2F)c1 was tested, and the inhibition was 78.4% (active).
For COc1ccc(OC)c(-c2csc(-c3cccs3)n2)c1, the inhibition was 126% (active).
NC(Cc1ccc(F)cc1)c1csc(Nc2nncc3ccccc23)n1 (stereo not given) was tested, and the inhibition was -3.48%.
COC(=O)CC1CCc2cc(C)cc(C(CC(C)C)NC(=O)[C@H](CC(C)C)NC(=O)OCc3ccccc3)c2O1 (stereo not given in full) showed an inhibition of -2.73%.
For CC1(Oc2ccc(Cl)cc2)CCN(Cc2csc3ccccc23)C1 (stereo not given), the inhibition was -2.85%.
Work on C=CCc1cccc2cc(C(=O)OCC)c(=O)oc12 yielded an inhibition of 3.09%.
COc1ccc(CNC(=O)c2nnn(CC(=O)Nc3cc(C)cc(C)c3)c2N)cc1 was tested, and the inhibition was 0.097%.
O=C(CSc1nc2ccccc2nc1N1CCCCC1)N1CCN(S(=O)(=O)c2cccc([N+](=O)[O-])c2)CC1 gave an inhibition of -12%.
For Oc1c(C=Nc2cccc3nsnc23)ccc2ccccc12, the inhibition was 109% (active).
With N#Cc1ccc(CSc2ncccn2)cc1 the inhibition was 67.5% (active).
For Cc1ccc(S(=O)(=O)/N=C2\C=C(NS(=O)(=O)c3ccc(C)cc3)C(=O)c3ccccc32)cc1, the inhibition was 186% (active).
In the case of COC(CNC(=O)[C@H](Cc1ccccc1)NC1(C(=O)NC2CCCCC2)CCCCC1)OC, the inhibition is reported as -1.53%.
Cc1ccc(-n2c(SCC(=O)Nc3ccc(S(=O)(=O)Nc4nccs4)cc3)nnc2-c2cccnc2)cc1 was tested, and the inhibition was 6.22%.
With CCOC(=O)C1=C(C)NC2=C(C(=O)CC(C)(C)C2)C1c1ccc2c(c1)OCO2 (stereo not given) the inhibition was 15.9%.
In the case of O=S(=O)(Nc1ccc(C(O)(C(F)(F)F)C(F)(F)F)cc1)c1ccc(-c2ccccn2)s1, the inhibition is reported as 11.8%.
Work on CN(CCc1ccccc1)C(=O)Cn1nc(-c2ccccc2)ccc1=O yielded an inhibition of 4.36%.
In the case of O=C(CSc1nnc(COc2ccccc2)n1Cc1ccco1)c1ccc2ccccc2c1, the inhibition is reported as 0.338%.
With CCN1CCN(CCNC(=O)c2ccc3c(c2)NC(=O)/C(=C\c2cccc(Cl)c2)S3)CC1 the inhibition was 2.99%.
Molecule Cc1ccc(S(=O)(=O)N[C@H](CO)C(C)C)cc1 has an inhibition of -1.39%.
With CC(=O)NC(=S)NNC(=O)c1ccc(Br)cc1 the inhibition was -3.53%.
CCOC(=O)c1csc(NC(=O)C2CCCN(S(=O)(=O)c3ccc(Cl)s3)C2)n1 (stereo not given) showed an inhibition of 2.06%.
Work on Cc1ccccc1NC(=O)COC(=O)c1ccc(Sc2ncn[nH]2)c([N+](=O)[O-])c1 yielded an inhibition of -0.523%.
CC(=O)c1cccc(-c2cnc3c(NC=O)cc(-c4ccc(N5CCN(C)CC5)cc4)cn23)c1 gave an inhibition of 2.68%.
For COc1ccc(N2CCN(CCNS(=O)(=O)c3ccc(C(C)(C)C)cc3)CC2)cc1, the inhibition was 9.53%.
Cc1c(CC(=O)N2CCN(C(=O)C3COc4ccccc4O3)CC2)c(=O)oc2c(O)c(O)ccc12 (stereo not given) was tested, and the inhibition was 125% (active).
Work on CCOC(=O)N1CCC(NC(=O)C(NS(=O)(=O)c2ccc3c(c2)CCN3C(=O)CC)C(C)C)CC1 (stereo not given) yielded an inhibition of 17.1%.
Work on c1ccc(CNCc2ccc(CNCc3ccccc3)cc2)cc1 yielded an inhibition of 1.25%.
Cc1ccc(-n2c(SCC(=O)Nc3ccc(S(=O)(=O)Nc4nccs4)cc3)nnc2-c2ccccn2)cc1 showed an inhibition of 10.5%.
For CCCOc1ccc(F)cc1-c1cc(C(=O)NCc2ccc(F)cc2)[nH]n1, the inhibition was 19.4%.
Work on O=C(Nc1ccc(Cl)cc1)C1Cc2c(-c3ccc4c(c3)OCO4)ccnc2O1 (stereo not given) yielded an inhibition of -1.29%.
Molecule Cc1cc(C)cc(NC(=O)N2CCC(N(C)CCC(C)C)CC2)c1 has an inhibition of 6.38%.
With O=C(NCCCN1CCOCC1)c1cc(-c2cccc(O)c2)on1 the inhibition was -0.66%.
CCNC(=O)C1(C)CCN(C(=O)c2ccccc2)C1 (stereo not given) showed an inhibition of -2.2%.
With COc1ccc(CN(CCN2CCOCC2)C(=O)c2ccc(C)cc2)cc1OC the inhibition was 6.86%.
